Reference: PubChem BioAssay (Tox21)
Values joined by “and” are separate entries in the source; they are usually repeats but may differ in a detail not shown here. Equal values may be shown once. Inconclusive results are not listed. A number with no mark means an inactive call. Active and inactive are the calls of the source. The call rests on the fitted dose curve; in most records, active means well fitted inhibition curve with a large enough effect in the repeat runs; inconclusive means weak or mixed curves; inactive means no such curve, though single readings can be large or run the other way.

Assay: qHTS assay to identify small molecule antagonists of the thyroid receptor (TR) signaling pathway (AID 743065); further: nearly all actives have a fitted effect of over 55% in size
Settings: GH3.TRE-Luc, T3-stimulated luciferase inhibition, 23.5 h; series mostly up to 70.3 µM; activity, negative = inhibition: at the top concentration
Text: U.S. Tox21 Program National Center for Advancing Translational Sciences [NCATS] NIH Chemical Genomics Center [NCGC] U.S. Environmental Protection Agency [EPA] National Institutes of Environmental Health Sciences [NIEHS] National Toxicology Program [NTP] U.S. Food and Drug Administration [FDA] Tox21 Assay Overview: Thyroid receptor (TR), a nuclear hormone receptor, plays an important role in development, proliferation, differentiation, metabolism, brain function, and cardiovascular system. […] To profile the Tox21 10K compound library in TR signaling, a cell-based GH3-TRE-Luc assay (GH3.TRE-Luc cell line, developed by the laboratory of Dr. Albertinka J. Murk, Wageningen University) was used to measure the inhibition of TR. GH3 (rat pituitary tumor) cells stably expressing a TR activity sensor consisting of two TR response elements and a luciferase reporter gene.
Tox21 Assay Protocol Summary: GH3.TRE-Luc cells were dispensed at 1500 cells/4 uL/well into 1536-well white solid bottom plates using a Multidrop Combi dispenser (Thermo Fisher Scientific Inc., Waltham, MA). After the assay plates were incubated at 37 C for 4 hours, 23 nL of library compound or DMSO controls was transferred to the assay plates by a pintool station (Kalypsys, San Diego, CA), followed by addition of 1 ul of T3 (1 nM, final concentration in the wells) to stimulate TR transactivation. The assay plates were incubated at 37 C for 23.5 h, and then 1 uL of CellTiter-Fluor reagent (Promega, Madision, WI) of measuring cytotoxicity was added to each well using a Bioraptr Flying Reagent Dispenser (FRD) workstation (Beckman Coulter, Indianapolis, IN, USA). The plates were incubated at 37 C and 5% CO2 for additional 30 min, and fluorescence intensity was measured by a ViewLux plate reader (PerkinElmer, Shelton, CT). For measuring luciferase reporter gene activity, 4 uL of ONE-Glo Luciferase Assay reagent (Promega) was added to each well using a Bioraptr FRD (Beckman Coulter), followed by 30 min incubation at room temperature. The luminescence intensity of plates was recorded by a ViewLux plate reader (PerkinElmer, Shelton, CT).
On the % scale 0 is the no-effect control and ±100 the full control effect; potency means the concentration at half of the fitted maximal effect.

Structure (SMILES) | Potency | activity, negative = inhibition
CCCCCCCCCCCC[N+](C)(C)CCOc1ccccc1 | 10.6 µM (active) and 9.69 µM (active) | 
C=CC(C)(CCC=C(C)C)OC(=O)c1ccccc1N (stereo not given) |  | -2% [at 95 µM]
CCCCCCCCCCCCN(C)C |  | 2.11%
Cc1ccccc1 | inactive | 
CCC1(CCC(C)C)C(=O)NC(=O)NC1=O |  | 1.01%
CCOc1cccc(C2(N3CCN(c4ccccc4)CC3)CCC(C)CC2)c1 (stereo not given) |  | 14%
CCCCNC(=O)OCC#CI | 9.64 µM (active) and 4.86 µM (active) | 
CCCCC#N |  | 13.3%
NNCCO |  | 8.33%
COP(=O)(OC)OC(Br)C(Cl)(Cl)Br (stereo not given) | 54.5 µM (active) and 48.6 µM (active) | 
OCCSSCCO |  | -0.475%
O=C1CC[C@@]2(O)[C@H]3Cc4ccc(O)c5c4[C@@]2(CCN3CC2CC2)[C@H]1O5 |  | 15.1%
CCCCCBr |  | 3.6% [at 95 µM]
c1ccc2c(c1)-c1cccc3cccc-2c13 | inactive | 
C[CH2][Hg][S]c1ccccc1C(=O)O | 335 nM (active) and 243 nM (active) | 
O=C=NC1CCCCC1 |  | -2.4%
C1CS1 |  | 5.98% [at 95 µM]
FC(Cl)(Cl)C(F)(Cl)Cl |  | -1.19% [at 95 µM]
COc1ccccc1N1CCNCC1 |  | 0.538%
CC(C)(C)NCC(O)c1cc(Cl)c(N)c(C(F)(F)F)c1 (stereo not given) |  | 2.28%

Structure (SMILES) | Potency | activity, negative = inhibition
CCOC(=O)c1cn2nc(OP(=S)(OCC)OCC)cc2nc1C |  | -24.6%
[Cl-].[Cl-].[Hg+2] | 841 nM (active) and 1.21 µM (active) and 193 nM (active) | 
CCc1cnc(C2=NC(C)(C(C)C)C(=O)N2)c(C(=O)O)c1 (stereo not given) | inactive | 
CN(C1CCCCC1)C1CCCCC1 |  | 6.78%
CCCCC1C(=O)NC(=O)N(C2CCCCC2)C1=O (stereo not given) |  | 5.67%
CC1(C)[C@H](C(=O)O[C@H](C#N)c2cccc(Oc3ccccc3)c2)[C@@H]1C=C(Br)Br |  | -19.5% [at 95 µM]
CC[N+]1(CCOC(=O)C(O)(c2ccccc2)c2ccccc2)CCCCC1 |  | 18.8%
CCSCc1ccccc1OC(=O)NC |  | -0.332%
CCC1(CC)C(=O)NC(=O)NC1=O |  | 8.11%
NP(N)(=O)NC(=O)c1ccc(F)cc1 |  | -2.46%
Clc1ccc2ccccc2c1 |  | 0.0136% [at 95 µM]
Cc1nc2ccccc2c(=O)n1-c1ccccc1Cl |  | -22%
OCCCl |  | 14.4%
Cc1cnc(C2=NC(C)(C(C)C)C(=O)N2)c(C(=O)O)c1 (stereo not given) |  | 5.45%
O=C(O)c1cc(Cl)ccc1Cl |  | 2.38%
Cc1ccc(N)c(C)c1 | inactive | 
CCCSP(=S)(OCC)Oc1ccc(SC)cc1 (stereo not given) |  | 8.73%
C=CC(=O)OCC |  | 20.4% [at 95 µM]
FC(F)OC(F)(F)C(F)Cl (stereo not given) | inactive | 
CCCC1CCCCN1 (stereo not given) |  | 2.72%
